A short description of experiment [1]: Nuclear factor erythroid 2-related factor 2/antioxidant responsive element (Nrf2/ARE) small molecule agonists: qHTS cell viability counter screen in human keratinocytes (AID 1919968; active means well fitted curve in the direction sought with a large enough effect in the repeat runs; an effect the other way counts as inactive or inconclusive; further: nearly all actives have a fitted effect of over 55% in size; further: potency means the concentration at half of the fitted maximal effect). The method in brief:
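Cytotoxicity was multiplexed with the Nrf2/ARE luciferase assay in the same wells. Stably transfected HaCaT keratinocytes were treated with test compounds for 23 h at 37 C. Cell viability was then measured by CellTiter-Fluor fluorescence.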
For orientation: qHTS replaces the single test concentration by a dilution series.

Experiment [2] in a line: Nuclear factor erythroid 2-related factor 2/antioxidant responsive element (Nrf2/ARE) small molecule agonists: luciferase reporter gene qHTS assay in human keratinocytes (AID 1919969). Further: nearly all actives have a fitted effect of over 35% in size. Further: potency means the concentration at half of the fitted maximal effect.
Experiment [3] deals with Gonadotropin-releasing hormone receptor (Homo sapiens) (UniProt P30968). Put plainly: Human gonadotropin-releasing hormone receptor (GnRHR) small molecule agonists, calcium flux assay in GnRHR-HEK293 cells (AID 1920063). Further: nearly all actives have a fitted effect of over 35% in size. Further: potency means the concentration at half of the fitted maximal effect. In a few lines:
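Agonist activity was measured as intracellular calcium flux in HEK293 cells engineered to stably express human GnRHR. After dye loading for 1 hour at 37 C, compounds in DMSO were added and fluorescence was followed for 3 minutes.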

Experiment [4] in a line: G protein-coupled receptor (GPCR) small molecule agonists, calcium flux assay: HEK293 wild type cell line counter screen (AID 1920065). Further: potency means the concentration at half of the fitted maximal effect. In a few lines:
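Seed cells, incubate 18 h (37 C, 5% CO2); add calcium dye, 1 h at 37 C; pin-transfer compounds, ATP control or DMSO; read fluorescence 480/540 nm each second for 3 min.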

Experiment [5] can be described thus: p53 small molecule agonists, cell-based qHTS assay with human liver microsomes: qHTS cell viability counter screen (AID 1963579). Further: nearly all actives have a fitted effect of over 45% in size. Further: potency means the concentration at half of the fitted maximal effect. The method in brief: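 After the 460/530 nm beta-lactamase read, CellTiter-Glo was added to the same wells and luminescence measured after 30 min at room temperature, giving viability of p53RE-bla cells treated 16 h with compounds plus microsomes and NADPH.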

The nature of experiment [6]: p53 small molecule agonists, cell-based qHTS assay with rat liver microsomes: qHTS cell viability counter screen (AID 1963580). Further: nearly all actives have a fitted effect of over 45% in size. In a few lines: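 After the beta-lactamase ratio was read, CellTiter-Glo was added to the same wells and luminescence measured at 30 min; cells had been treated 16 h at 37 C with compounds, rat liver microsomes and NADPH (0.5 mg/mL final each).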

Experiment [7] in a line: p53 small molecule agonists, cell-based qHTS assay: qHTS cell viability counter screen (AID 1963581). Further: nearly all actives have a fitted effect of over 45% in size. In a few lines: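 Viability was counter-screened in parallel with the p53 agonist reporter by measuring intracellular ATP luminescence in the same HCT-116 p53RE-bla wells after 16 h compound treatment at 37 C.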
The target of experiment [8] is 5-hydroxytryptamine receptor 2A (Homo sapiens) (UniProt P28223). The experiment can be described thus: 5-hydroxytryptamine receptor 2A (HTR2A) small molecule agonists, cell-based qHTS assay (AID 1963587). Further: nearly all actives have a fitted effect of over 30% in size. Further: potency means the concentration at half of the fitted maximal effect. In a few lines: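 CHO cells stably expressing human HTR2A, plated 18 h, loaded with calcium dye 1 h at 37 C. Agonist mode: compounds added and intracellular calcium fluorescence recorded kinetically for 2 min at 1 sec intervals.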

For experiment [9], the target named is Muscarinic acetylcholine receptor M1 (Homo sapiens) (UniProt P11229). Put plainly: Cholinergic receptor muscarinic 1 (CHRM1) small molecule antagonists, cell-based qHTS assay (AID 1963588). Further: nearly all actives have a fitted effect of over 40% in size. Further: potency means the concentration at half of the fitted maximal effect. In a few lines:
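Compounds were tested at 15 concentrations in three independent runs. Dye-loaded CHRM1-CHO cells were exposed 5 min at room temperature before stimulation by acetylcholine added at 50nM. Intracellular calcium was read kinetically on FDSS for 3 min.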

For experiment [10] the target is unchanged. Put plainly: Cholinergic receptor muscarinic 1 (CHRM1) small molecule agonists, cell-based qHTS assay (AID 1963589). Further: nearly all actives have a fitted effect of over 35% in size. Further: potency means the concentration at half of the fitted maximal effect. In a few lines: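 Cells were plated and incubated 18 h at 37 C/5% CO2, loaded with calcium dye for 1 h at 37 C, then treated with compounds in DMSO. Fluorescence was recorded kinetically at 1 sec intervals.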
A short description of experiment [11]: cAMP Responsive Elements (CRE) small molecule antagonists, cell-based qHTS assay (AID 1963591; active means well fitted inhibition curve with a large enough effect in the signal ratio in the repeat runs, not every such curve was filed as active; the % refers to the signal ratio). The method in brief:
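Cells (CRE-bla HEK 293T, DMEM with 10% dialyzed FBS and 25 mM HEPES) are seeded and incubated 18 h. Compounds are added with NKH477 agonist at 0.25 uM final for 3 h, then FRET substrate for 2 h.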

Experiment [12] addresses Beta-2 adrenergic receptor (Homo sapiens) (UniProt P07550). Put plainly: Adrenergic beta2 receptor (ADRB2) small molecule antagonists, cell-based qHTS assay (AID 1963592). Further: series mostly up to about 92 µM; nearly all actives have a fitted effect of over 50% in size. The method in brief:
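Assay format: CHO-ADRB2 cells, 18-20hr seeding at 37C/5% CO2, then compound plus 1nM isoproterenol agonist mix for 0.5hr RT. Homogeneous time-resolved fluorescence cAMP detection after 1hr, expressed as 665/615 nm ratio.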

Experiment [13] concerns the target D(2) dopamine receptor (Homo sapiens) (UniProt P14416). Put plainly: Dopamine D2 receptor (DRD2) small molecule agonists, cell-based qHTS assay (AID 1963594). Further: nearly all actives have a fitted effect of over 35% in size. The method in brief: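 HEK293 cells stably expressing human DRD2, pre-treated with PDE inhibitor Ro20-1724 (0.1 mM final) and compound 10 min at room temperature, then stimulated with NKH477 (200nM […]) for 30 min. cAMP read by HTRF (665/620 nm).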

Experiment [14] concerns the target KiSS-1 receptor (Homo sapiens) (UniProt Q969F8). Put plainly: Human kisspeptin (KISS1R) small molecule agonists, calcium flux assay in KISS1R-HEK293 cells (AID 1920064; active means well fitted curve in the direction sought with a large enough effect in the repeat runs; an effect the other way counts as inactive or inconclusive). The method in brief:
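Agonist activity is monitored as intracellular calcium rise in engineered HEK293 cells carrying human KISS1R. Cells are dye-loaded for 1 h at 37 C before compound addition, and fluorescence is recorded for 3 min.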
For orientation: A change in cytosolic calcium serves as a functional read-out for many receptors and channels.

The nature of experiment [15]: p53 small molecule agonists, cell-based qHTS assay with human liver microsomes (AID 1963577).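 Further: p53 response element beta-lactamase reporter cells with liver microsomes plus NADPH.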 In a few lines: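 Steps: plate p53RE-bla cells, incubate 5 h at 37 C; add compound in DMSO; add microsomes (0.5 mg/mL final) and NADPH (0.5 mg/mL final); incubate 16 h at 37 C; add LiveBLAzer, 2 h RT; read fluorescence.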
Experiment [16] can be described thus: p53 small molecule agonists, cell-based qHTS assay with rat liver microsomes (AID 1963578). The method in brief:
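Metabolic activation is supplied by rat liver microsomes with NADPH (each 0.5 mg/mL final). p53RE-bla cells incubate with compound 16 h at 37 C; reporter activity is measured by LiveBLAzer fluorescence.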

A short description of experiment [17]: p53 small molecule agonists, cell-based qHTS assay (AID 1963582; active means well fitted activation curve with a large enough effect in the signal ratio in the repeat runs, not every such curve was filed as active; the % refers to the signal ratio). The method in brief:
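Cells carrying a p53-responsive bla reporter are treated with test compounds for 16 h at 37 C; beta-lactamase activity is then detected with LiveBLAzer B/G FRET substrate after 2 h at room temperature.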

In experiment [18] the target is D(2) dopamine receptor (Homo sapiens) (UniProt P14416). The experiment can be described thus: Dopamine D2 receptor (DRD2) small molecule antagonists, cell-based qHTS assay (AID 1963595; active means well fitted inhibition curve with a large enough effect in the signal ratio in the repeat runs, with a control signal flat; the % refers to the signal ratio; further: potency means the concentration at half of the fitted maximal effect). In a few lines:
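HEK293 cells stably expressing DRD2 were preincubated with 0.1 mM Ro20-1724, then with compound for 10 min at room temperature. Cells were stimulated with 200 nM NKH477 plus 12 nM quinpirole for 30 min, and cAMP was read by HTRF.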

Experiment [19] has as its target 5-hydroxytryptamine receptor 2A (Homo sapiens) (UniProt P28223). The experiment can be described thus: 5-hydroxytryptamine receptor 2A (HTR2A) small molecule antagonists, cell-based qHTS assay (AID 1963586). Further: nearly all actives have a fitted effect of over 45% in size. In a few lines:
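CHO cells stably expressing human HTR2A were plated for 18 h at 37 C, then loaded with calcium dye for 1 h. Compounds were preincubated 5 min at room temperature before DOI (4 nM solution) was added. Kinetic fluorescence was read for 3 min.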

Experiment [20] can be described thus: cAMP Responsive Elements (CRE) small molecule agonists, cell-based qHTS assay (AID 1963590). The method in brief:
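Cells carrying a CRE-driven beta-lactamase reporter (HEK 293T) are seeded, incubated overnight (18 h), and treated with test compounds for 3 h at 37 C; reporter activity is then detected with a FRET substrate after 2 h at room temperature.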

Values without a mark were called inactive. Records with an inconclusive call do not appear. Active and inactive are the calls of the source. Unless noted, the call rests on the fitted dose curve.

Gonadotropin-releasing hormone receptor (Homo sapiens), sequence (P30968 whole entry, looked up): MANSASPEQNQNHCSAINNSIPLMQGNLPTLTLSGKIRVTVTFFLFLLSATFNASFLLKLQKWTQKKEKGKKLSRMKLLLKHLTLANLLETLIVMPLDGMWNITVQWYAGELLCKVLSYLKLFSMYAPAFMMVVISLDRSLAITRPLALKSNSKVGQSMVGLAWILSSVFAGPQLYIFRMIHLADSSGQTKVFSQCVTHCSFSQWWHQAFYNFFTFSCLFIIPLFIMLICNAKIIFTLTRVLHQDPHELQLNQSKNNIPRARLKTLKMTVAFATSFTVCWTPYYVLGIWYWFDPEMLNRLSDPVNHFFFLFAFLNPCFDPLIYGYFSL
Muscarinic acetylcholine receptor M1 (Homo sapiens), sequence (P11229 whole entry, looked up): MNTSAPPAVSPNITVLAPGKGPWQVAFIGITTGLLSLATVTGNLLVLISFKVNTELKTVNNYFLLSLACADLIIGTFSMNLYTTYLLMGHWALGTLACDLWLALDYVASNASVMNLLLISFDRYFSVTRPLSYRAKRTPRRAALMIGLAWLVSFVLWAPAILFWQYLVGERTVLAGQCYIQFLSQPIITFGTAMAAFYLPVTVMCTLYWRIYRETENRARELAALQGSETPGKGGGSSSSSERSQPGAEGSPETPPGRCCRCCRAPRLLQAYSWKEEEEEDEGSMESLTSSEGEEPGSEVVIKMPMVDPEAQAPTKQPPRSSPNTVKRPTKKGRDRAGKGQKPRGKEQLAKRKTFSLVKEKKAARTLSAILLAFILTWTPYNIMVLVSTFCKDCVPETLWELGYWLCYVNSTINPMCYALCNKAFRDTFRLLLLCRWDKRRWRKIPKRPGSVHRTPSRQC
5-hydroxytryptamine receptor 2A (Homo sapiens), sequence (P28223 whole entry, looked up): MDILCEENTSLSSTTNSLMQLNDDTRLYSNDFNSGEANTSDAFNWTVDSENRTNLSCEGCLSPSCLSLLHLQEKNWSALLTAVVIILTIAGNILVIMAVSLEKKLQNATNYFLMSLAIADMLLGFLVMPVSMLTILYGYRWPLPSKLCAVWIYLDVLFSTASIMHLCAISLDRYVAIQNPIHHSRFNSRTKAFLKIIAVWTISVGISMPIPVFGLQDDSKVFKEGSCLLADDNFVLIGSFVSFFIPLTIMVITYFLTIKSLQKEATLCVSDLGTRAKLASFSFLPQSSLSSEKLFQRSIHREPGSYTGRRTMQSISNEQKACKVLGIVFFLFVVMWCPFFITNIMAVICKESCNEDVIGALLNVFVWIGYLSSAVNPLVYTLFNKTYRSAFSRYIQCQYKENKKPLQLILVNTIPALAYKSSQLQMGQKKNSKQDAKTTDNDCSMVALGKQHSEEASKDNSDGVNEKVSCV
D(2) dopamine receptor (Homo sapiens), sequence (P14416 whole entry, looked up): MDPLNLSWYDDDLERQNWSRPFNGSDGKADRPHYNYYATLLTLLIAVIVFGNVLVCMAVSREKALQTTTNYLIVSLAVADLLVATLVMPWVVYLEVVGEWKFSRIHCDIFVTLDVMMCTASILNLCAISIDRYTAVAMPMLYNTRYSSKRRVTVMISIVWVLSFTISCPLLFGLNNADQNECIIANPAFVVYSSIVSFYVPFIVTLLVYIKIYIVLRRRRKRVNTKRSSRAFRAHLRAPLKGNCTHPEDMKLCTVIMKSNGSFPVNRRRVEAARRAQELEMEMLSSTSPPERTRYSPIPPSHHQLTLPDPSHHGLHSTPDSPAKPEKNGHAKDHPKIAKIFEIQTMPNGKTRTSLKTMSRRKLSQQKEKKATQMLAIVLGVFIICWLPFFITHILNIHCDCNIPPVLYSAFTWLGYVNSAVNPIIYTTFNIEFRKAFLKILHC
Beta-2 adrenergic receptor (Homo sapiens), sequence (P07550 whole entry, looked up): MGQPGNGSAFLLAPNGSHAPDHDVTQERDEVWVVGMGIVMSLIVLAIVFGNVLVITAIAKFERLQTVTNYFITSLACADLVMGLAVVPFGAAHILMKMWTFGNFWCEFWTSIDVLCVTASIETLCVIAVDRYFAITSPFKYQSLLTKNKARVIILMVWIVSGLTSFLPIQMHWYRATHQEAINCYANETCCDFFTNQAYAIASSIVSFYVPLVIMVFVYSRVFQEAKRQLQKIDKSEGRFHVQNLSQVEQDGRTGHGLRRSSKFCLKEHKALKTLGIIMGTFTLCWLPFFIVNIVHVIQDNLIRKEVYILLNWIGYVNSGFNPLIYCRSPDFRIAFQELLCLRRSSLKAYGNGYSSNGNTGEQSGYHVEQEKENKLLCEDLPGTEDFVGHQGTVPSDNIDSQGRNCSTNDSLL
KiSS-1 receptor (Homo sapiens), sequence (Q969F8 whole entry, looked up): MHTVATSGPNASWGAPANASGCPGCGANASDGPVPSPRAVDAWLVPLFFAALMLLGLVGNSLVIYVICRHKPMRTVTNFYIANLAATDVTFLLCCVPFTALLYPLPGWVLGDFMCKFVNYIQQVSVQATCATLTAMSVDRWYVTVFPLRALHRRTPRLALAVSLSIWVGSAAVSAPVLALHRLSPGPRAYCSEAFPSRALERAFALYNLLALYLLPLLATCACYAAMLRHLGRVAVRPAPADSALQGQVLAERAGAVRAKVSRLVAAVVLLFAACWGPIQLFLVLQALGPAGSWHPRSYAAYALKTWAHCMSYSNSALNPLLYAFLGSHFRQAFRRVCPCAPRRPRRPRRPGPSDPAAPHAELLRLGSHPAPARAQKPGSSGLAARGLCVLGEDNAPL

For `Clc1ccc(C(OCCN2CCCCC2)c2ccccc2)cc1` (stereo unspecified), the Potency entry in experiment [1], in experiment [2], in experiment [3], in [4], in experiment [5] and in [6] was “inactive” throughout. Further, the Potency entry in [7], in experiment [8], in experiment [10], in experiment [11], in [12] and in experiment [13] was “inactive” in each case. In addition, in [9], the Potency is 0.46 µM (active).
Take `CC(C)(C)NCC(O)c1cc(Cl)c(N)c(Cl)c1` (stereo unspecified): the Potency entry in experiment [1], in experiment [2], in experiment [14], in [4], in [15] and in experiment [16] was “inactive” in each case. Further, the Potency result in [5], in [6], in experiment [7], in [17], in experiment [11] and in [13] was “inactive” each time. The Potency in experiment [18] is 0.0021 µM (active).
Regarding `CN(C)S(=O)(=O)N(SC(F)(Cl)Cl)c1ccccc1`, the Potency in experiment [1] was 13.7 µM (active); in [2], 4.86 µM (active); in experiment [3], 38.9 µM (active); in [4], 38.9 µM (active); in [10] it was 43.6 µM (active); in [18] it was 5.45 µM (active). The Potency entry in experiment [16], in [7], in [17] and in experiment [19] was “inactive” each time.
Take `CN(N=O)c1ccc([N+](=O)[O-])cc1`: the Potency entry in experiment [1], in experiment [2], in experiment [3], in experiment [4], in experiment [5] and in experiment [6] was “inactive” each time. Besides, the Potency result in [7], in [19], in experiment [8], in experiment [9], in experiment [10] and in experiment [11] was “inactive” throughout. Besides, the Potency entry in [12], in experiment [13] and in experiment [18] was “inactive” each time.
As to `O=C(CCCCl)c1ccc(F)cc1`, the Potency result in experiment [1], in experiment [2], in experiment [3], in experiment [16], in [6] and in experiment [7] was “inactive” each time. Further, the Potency result in experiment [19], in [8], in [9], in experiment [10], in experiment [20] and in experiment [11] was “inactive” each time. In addition, the Potency entry in [12] and in experiment [13] was “inactive” in each case.
For the compound `C[C@H](N)[C@H](O)c1ccc(O)c(O)c1`, the Potency entry in experiment [1], in experiment [2], in [14], in experiment [4], in experiment [15] and in experiment [16] was “inactive” each time. Also, the Potency result in [5], in experiment [6], in experiment [7], in [17], in experiment [8] and in [10] was “inactive” each time. Besides, the Potency entry in [11] and in [13] was “inactive” throughout.
Take `Cc1ccc(N(SC(F)(Cl)Cl)S(=O)(=O)N(C)C)cc1`: the Potency in experiment [1] is 27.3 µM (active); in experiment [2], 7.7 µM (active); in experiment [3], 34.7 µM (active); in experiment [5], 16.2 µM (active); in [8], 49 µM (active); in experiment [10] it was 49 µM (active). In addition, in experiment [18], the Potency was 3.06 µM (active). For the same compound, the Potency entry in experiment [15], in experiment [16], in experiment [7], in experiment [17] and in experiment [19] was “inactive” throughout.

These data come from PubChem BioAssay (Tox21).
